Experimental findings from the supplement of paper PMC8728848 are described below.

Common to all, as to test: glycan array binding signal (z-score within array); higher = stronger binding
Conditions in all cases: glycan notation: IUPAC condensed, linker removed

In assay [1] the target is Fuc(a1-2)Gal(b1-3)GalNAc(b1-3)Gal(b1-4)Glc. An outline of the steps: (§1)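 The binding signal is a Z-score computed within each array and averaged over linkers. Arrays of the same protein sequence at different concentrations or buffers were also averaged together. Data originate from 3228 arrays in the Consortium for Functional Glycomics database, kept only where the protein sequence was available.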

The target in assay [2] is Fuc(a1-2)[Gal(a1-3)]Gal(b1-4)[Fuc(a1-3)]GlcNAc. An outline of the steps:
as §1

The target of assay [3] is Fuc(a1-2)[GalNAc(a1-3)]Gal(b1-4)Glc. An outline of the steps:
as §1

The next assay concerns the target Fuc(a1-4)GlcNAc. An outline of the steps: as §1
In the next assay the target is Gal(a1-3)Gal(b1-4)GlcNAc. An outline of the steps:
as §1

The target in assay [4] is Gal(b1-3)GalNAc(b1-3)Gal(b1-4)Glc. An outline of the steps: as §1
Assay [5] has as its target Gal(b1-4)GalNAc(a1-3)[Fuc(a1-2)]Gal(b1-4)GlcNAc. An outline of the steps:
as §1

In assay [6] the target is Gal(b1-4)GlcNAc(b1-3)Gal(b1-4)Glc. An outline of the steps: as §1
The target in a further assay is Gal6S(b1-4)Glc6S. An outline of the steps: as §1
Another assay addresses GalNAc(a1-3)Gal. An outline of the steps: as §1
Assay [7] concerns the target GlcNAc(b1-3)[GlcNAc(b1-4)][GlcNAc(b1-6)]GlcNAc. An outline of the steps:
as §1

Assay [8] has as its target GlcNAc(b1-4)[GlcNAc(b1-6)]GalNAc. An outline of the steps: as §1
Assay [9] deals with Man(a1-2)Man(a1-3)[Man(a1-3)[Man(a1-6)]Man(a1-6)]Man(b1-4)GlcNAc(b1-4)GlcNAc. An outline of the steps: as §1
Assay [10] concerns the target Neu5Ac(a2-3)Gal(b1-4)[Fuc(a1-3)]GlcNAc. An outline of the steps: as §1
The target of assay [11] is Fuc(a1-2)Gal(b1-3)GlcNAc(b1-3)Gal(b1-4)Glc. An outline of the steps:
as §1

The target in the next assay is Fuc(a1-2)Gal(b1-4)GlcNAc. An outline of the steps:
as §1

The target of a further assay is Gal(a1-3)Gal(b1-4)Glc. An outline of the steps: as §1
Assay [12] deals with Gal(b1-3)[Fuc(a1-4)]GlcNAc(b1-3)Gal(b1-4)GlcNAc. An outline of the steps: as §1
For assay [13], the target named is Gal(b1-3)[Neu5Ac(a2-6)]GalNAc. An outline of the steps:
as §1

Assay [14] deals with Gal(b1-3)[Neu5Ac(a2-6)]GlcNAc(a1-4)Gal(b1-4)Glc. An outline of the steps:
as §1

The target of assay [15] is Gal(b1-3)[Neu5Ac(a2-6)]GlcNAc(b1-6)Gal(b1-4)Glc. An outline of the steps: as §1
Assay [16] concerns the target Gal(b1-3)[Neu5Ac(b2-6)]GalNAc. An outline of the steps: as §1
Assay [17] concerns the target Gal(b1-4)GlcNAc(b1-6)GalNAc. An outline of the steps:
as §1

A further assay deals with Gal3S(b1-4)Glc. An outline of the steps: as §1
In a further assay the target is Gal4S(b1-4)GlcNAc. An outline of the steps: as §1
Assay [18] has as its target GlcNAc(b1-2)Gal(b1-3)GlcNAc. An outline of the steps: as §1
Assay [19] deals with Man(a1-2)Man(a1-3)[Man(a1-6)]Man(a1-6)[Man(a1-2)Man(a1-3)]Man(b1-4)GlcNAc(b1-4)GlcNAc. An outline of the steps: as §1
The target in assay [20] is Man(a1-3)[Man(a1-6)]Man(a1-6)[Man(a1-2)Man(a1-3)]Man(b1-4)GlcNAc(b1-4)GlcNAc. An outline of the steps: as §1
For assay [21], the target named is Man(a1-3)[Man(a1-6)]Man(b1-4)GlcNAc(b1-4)GlcNAc. An outline of the steps:
as §1

For assay [22], the target named is Neu5Ac(a2-3)Gal(b1-4)GlcNAc6S. An outline of the steps: as §1
Assay [23] has as its target Neu5Ac(a2-3)Gal6S(b1-4)GlcNAc. An outline of the steps: as §1
Assay [24] deals with Neu5Ac(a2-8)Neu5Ac(a2-8)Neu5Ac(a2-8)Neu5Ac(a2-3)[GalNAc(b1-4)]Gal(b1-4)Glc. An outline of the steps:
as §1

Only a selection was taken, and the strongest signals are over-represented in it overall.

B1: Alpha-agglutinin (Saccharomyces cerevisiae) (protein)
chain: MFTFLKIILWLFSLALASAININDITFSNLEITPLTANKQPDQGWTATFDFSIADASSIREGDEFTLSMPHVYRIKLLNSSQTATISLADGTEAFKCYVSQQAAYLYENTTFTCTAQNDLSSYNTIDGSITFSLNFSDGGSSYEYELENAKFFKSGPMLVKLGNQMSDVVNFDPAAFTENVFHSGRSTGYGSFESYHLGMYCPNGYFLGGTEKIDYDSSNNNVDLDCSSVQVYSSNDFNDWWFPQSYNDTNADVTCFGSNLWITLDEKLYDGEMLWVNALQSLPANVNTIDHALEFQYTCLDTIANTTYATQFSTTREFIVYQGR
In the case of B1, the “glycan array binding signal (z-score)” value in assay [1] is 6.41; in [2], -0.112; in assay [3] it was 0.558; with Fuc(a1-4)GlcNAc it was -0.216; with Gal(a1-3)Gal(b1-4)GlcNAc, -0.248; in [4], 8.68. For the same molecule, the “glycan array binding signal (z-score)” value is 0.014 in assay [5]; 3.24 in assay [6]; 0.122 with Gal6S(b1-4)Glc6S; -0.162 in the assay with GalNAc(a1-3)Gal; 0.203 in assay [7]; 5.52 in [8]. In addition, the results for the “glycan array binding signal (z-score)” value in assay [9] and in [10] were -0.251 and -0.258, respectively.

B2: T7P4 (Tuber borchii) (protein)
chain: GSHIGPYMSFYASSEDVRTIEEGGRTWLVGRARRADGSWQDIKLDLDNIIGNRDGHLTWGEQNFTQSASDIRFNFEGSNVPVLRAKLRNAAGGEQESDLNLGERLTNNNGDLVFN
As to B2, the “glycan array binding signal (z-score)” value in assay [1] was 6.04; in assay [11] it was 5.88; with Fuc(a1-2)Gal(b1-4)GlcNAc it was -0.207; in the assay with Gal(a1-3)Gal(b1-4)Glc, -0.222; in assay [4] it was 5.7; in assay [12], -0.207. The “glycan array binding signal (z-score)” value is -0.213 in assay [13]; 5.89 in assay [14]; 5.74 in assay [15]; -0.16 in [16]; 2.77 in assay [6]; -0.221 in assay [17]. Further, the “glycan array binding signal (z-score)” value with Gal3S(b1-4)Glc was -0.008; with Gal4S(b1-4)GlcNAc, -0.202; with GalNAc(a1-3)Gal, -0.215; in [18], 0.204; in assay [19], -0.213; in [20], -0.223. In addition, the “glycan array binding signal (z-score)” value is -0.226 in assay [21], -0.208 in [22], -0.213 in [23] and -0.223 in [24].
